PubChem BioAssay (Tox21)
Records with an inconclusive call do not appear. Active and inactive are the calls of the source. Unless noted, calls come from the whole dose curve.

Assays:
[1] = Nuclear factor erythroid 2-related factor 2/antioxidant responsive element (Nrf2/ARE) small molecule agonists: qHTS cell viability counter screen in human keratinocytes (AID 1919968; active = well fitted curve in the direction sought with a large enough effect in the repeat runs; an effect the other way counts as inactive or inconclusive; note: nearly all actives have a fitted effect of over 55% in size)
In short: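 KeratinoSens cells (HaCaT keratinocytes stably carrying an ARE-luciferase reporter) were seeded at 1,500 cells/well and rested 5 h at 37 C/5% CO2. They were then exposed to compounds in DMSO for 23 h. Viability was read by CellTiter-Fluor fluorescence after 1 h.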

[2] = Nuclear factor erythroid 2-related factor 2/antioxidant responsive element (Nrf2/ARE) small molecule agonists: luciferase reporter gene qHTS assay in human keratinocytes (AID 1919969); note: nearly all actives have a fitted effect of over 35% in size; note: potency is the fitted concentration of half-maximal effect
[3] = molecular target: Gonadotropin-releasing hormone receptor (Homo sapiens) (UniProt P30968); test: Human gonadotropin-releasing hormone receptor (GnRHR) small molecule agonists, calcium flux assay in GnRHR-HEK293 cells (AID 1920063); note: nearly all actives have a fitted effect of over 35% in size; note: potency is the fitted concentration of half-maximal effect
Chain of Gonadotropin-releasing hormone receptor (Homo sapiens) (P30968 whole entry, looked up): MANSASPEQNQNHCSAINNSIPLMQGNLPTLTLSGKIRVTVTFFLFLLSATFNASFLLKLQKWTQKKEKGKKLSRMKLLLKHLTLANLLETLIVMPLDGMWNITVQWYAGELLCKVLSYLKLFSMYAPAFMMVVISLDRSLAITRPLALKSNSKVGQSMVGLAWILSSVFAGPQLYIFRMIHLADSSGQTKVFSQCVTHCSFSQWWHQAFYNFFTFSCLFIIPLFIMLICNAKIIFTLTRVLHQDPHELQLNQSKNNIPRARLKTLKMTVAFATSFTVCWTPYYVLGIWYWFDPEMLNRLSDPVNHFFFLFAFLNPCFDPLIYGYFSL
In short: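 HEK293 cells stably expressing human GnRHR were plated 18 h at 37 °C, loaded with calcium dye 1 h at 37 °C, then given compound in agonist mode; fluorescence (Ex/Em 480/540) read kinetically for 3 min at 1 s intervals.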

[4] = molecular target: KiSS-1 receptor (Homo sapiens) (UniProt Q969F8); test: Human kisspeptin (KISS1R) small molecule agonists, calcium flux assay in KISS1R-HEK293 cells (AID 1920064; active = well fitted curve in the direction sought with a large enough effect in the repeat runs; an effect the other way counts as inactive or inconclusive)
Chain of KiSS-1 receptor (Homo sapiens) (Q969F8 whole entry, looked up): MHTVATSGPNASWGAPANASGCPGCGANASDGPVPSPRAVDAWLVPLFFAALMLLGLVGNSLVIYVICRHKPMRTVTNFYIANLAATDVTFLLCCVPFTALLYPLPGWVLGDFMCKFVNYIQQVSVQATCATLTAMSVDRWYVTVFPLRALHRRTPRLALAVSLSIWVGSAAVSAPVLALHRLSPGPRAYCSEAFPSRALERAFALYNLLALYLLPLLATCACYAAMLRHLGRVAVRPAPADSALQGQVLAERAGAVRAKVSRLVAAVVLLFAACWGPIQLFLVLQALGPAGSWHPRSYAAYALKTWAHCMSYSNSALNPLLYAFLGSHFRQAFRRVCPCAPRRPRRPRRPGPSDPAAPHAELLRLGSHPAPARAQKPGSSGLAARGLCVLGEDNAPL
In short: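 HEK293 cells stably expressing human KISS1R were plated 18 h at 37 °C, loaded with calcium dye for 1 h at 37 °C, then given compound by pin tool. Fluorescence (Ex/Em 480/540) was read kinetically for 3 min.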

[5] = G protein-coupled receptor (GPCR) small molecule agonists, calcium flux assay: HEK293 wild type cell line counter screen (AID 1920065)
In short: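 Cells were plated and cultured 18 h at 37 C/5% CO2, then loaded with calcium dye for 1 h at 37 C. Compounds in DMSO were pin-transferred in agonist mode, and fluorescence (Ex/Em 480/540) was read kinetically for 3 min at 1 s intervals.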

[6] = p53 small molecule agonists, cell-based qHTS assay with human liver microsomes (AID 1963577)
In short: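 Fluorescence of the beta-lactamase reporter in p53RE-bla cells, detected with LiveBLAzer substrate (2 h, room temperature, dark), served as the read-out after 16 h compound exposure at 37 C with human liver microsomes and NADPH, each 0.5 mg/mL final.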

[7] = p53 small molecule agonists, cell-based qHTS assay with rat liver microsomes (AID 1963578)
In short: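 Cells carrying a p53 response element–beta-lactamase reporter were plated and rested 5 h, then dosed with compound in DMSO plus rat liver microsomes and NADPH, each at 0.5 mg/mL final. After 16 h at 37 C, LiveBLAzer substrate was added for 2 h.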

[8] = p53 small molecule agonists, cell-based qHTS assay with human liver microsomes: qHTS cell viability counter screen (AID 1963579); note: nearly all actives have a fitted effect of over 45% in size
In short: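 Cytotoxicity counter screen: p53RE-bla, 4,000 cells/well; 5 h settle, 37 C/5% CO2; cpd + HLM 0.5 mg/mL + NADPH 0.5 mg/mL (final); 16 h, 37 C; CellTiter-Glo, 30 min RT, luminescence.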

[9] = p53 small molecule agonists, cell-based qHTS assay with rat liver microsomes: qHTS cell viability counter screen (AID 1963580); note: nearly all actives have a fitted effect of over 45% in size
In short: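 Viability is assessed in parallel with the p53 reporter read: HCT-116 p53RE-bla cells receive compounds plus rat microsomes and NADPH (0.5 mg/mL final apiece), incubate 16 h at 37 C, and then CellTiter-Glo luminescence is recorded.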

[10] = p53 small molecule agonists, cell-based qHTS assay: qHTS cell viability counter screen (AID 1963581); note: nearly all actives have a fitted effect of over 45% in size
In short: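 p53RE-bla HCT-116 cells were exposed to compounds for 16 h at 37 C; after the beta-lactamase FRET read in the same wells, CellTiter-Glo was added and luminescence (intracellular ATP) read after 30 min at room temperature.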

[11] = p53 small molecule agonists, cell-based qHTS assay (AID 1963582; active = well fitted activation curve with a large enough effect in the signal ratio in the repeat runs, not every such curve was filed as active; the % refers to the signal ratio)
In short: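 p53RE-bla beta-lactamase reporter cells rested 5 h at 37 C/5% CO2, then received compounds in DMSO by pin transfer and were incubated 16 h at 37 C. LiveBLAzer B/G FRET substrate was loaded for 2 h at room temperature before fluorescence reading.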

[12] = molecular target: 5-hydroxytryptamine receptor 2A (Homo sapiens) (UniProt P28223); test: 5-hydroxytryptamine receptor 2A (HTR2A) small molecule antagonists, cell-based qHTS assay (AID 1963586); note: nearly all actives have a fitted effect of over 45% in size; note: potency is the fitted concentration of half-maximal effect
Chain of 5-hydroxytryptamine receptor 2A (Homo sapiens) (P28223 whole entry, looked up): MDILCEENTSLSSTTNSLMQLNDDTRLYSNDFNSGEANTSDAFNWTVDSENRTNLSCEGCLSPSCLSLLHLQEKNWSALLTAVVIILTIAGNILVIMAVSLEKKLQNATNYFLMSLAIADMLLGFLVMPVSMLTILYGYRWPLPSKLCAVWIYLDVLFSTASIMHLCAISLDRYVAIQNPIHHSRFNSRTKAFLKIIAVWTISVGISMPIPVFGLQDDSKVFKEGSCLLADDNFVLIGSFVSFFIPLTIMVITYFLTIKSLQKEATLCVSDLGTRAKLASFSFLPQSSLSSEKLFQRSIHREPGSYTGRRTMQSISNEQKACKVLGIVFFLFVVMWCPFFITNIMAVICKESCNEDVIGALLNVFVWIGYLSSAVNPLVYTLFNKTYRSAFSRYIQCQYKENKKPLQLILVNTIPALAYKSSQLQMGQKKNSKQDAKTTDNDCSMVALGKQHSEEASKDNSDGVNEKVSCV
In short: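 Antagonist-mode intracellular calcium assay: DOI (4 nM) added after 5 min compound pre-incubation at room temperature to dye-loaded HTR2A-CHO cells. Fluorescence followed for 3 min, sampled every second.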

[13] = molecular target: 5-hydroxytryptamine receptor 2A (Homo sapiens) (UniProt P28223); test: 5-hydroxytryptamine receptor 2A (HTR2A) small molecule agonists, cell-based qHTS assay (AID 1963587); note: nearly all actives have a fitted effect of over 30% in size
In short: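 CHO cells stably expressing human HTR2A, plated 18 h, loaded with calcium dye 1 h at 37 C. Agonist mode: compounds added and intracellular calcium fluorescence recorded kinetically for 2 min at 1 sec intervals.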

[14] = molecular target: Muscarinic acetylcholine receptor M1 (Homo sapiens) (UniProt P11229); test: Cholinergic receptor muscarinic 1 (CHRM1) small molecule antagonists, cell-based qHTS assay (AID 1963588); note: nearly all actives have a fitted effect of over 40% in size; note: potency is the fitted concentration of half-maximal effect
Chain of Muscarinic acetylcholine receptor M1 (Homo sapiens) (P11229 whole entry, looked up): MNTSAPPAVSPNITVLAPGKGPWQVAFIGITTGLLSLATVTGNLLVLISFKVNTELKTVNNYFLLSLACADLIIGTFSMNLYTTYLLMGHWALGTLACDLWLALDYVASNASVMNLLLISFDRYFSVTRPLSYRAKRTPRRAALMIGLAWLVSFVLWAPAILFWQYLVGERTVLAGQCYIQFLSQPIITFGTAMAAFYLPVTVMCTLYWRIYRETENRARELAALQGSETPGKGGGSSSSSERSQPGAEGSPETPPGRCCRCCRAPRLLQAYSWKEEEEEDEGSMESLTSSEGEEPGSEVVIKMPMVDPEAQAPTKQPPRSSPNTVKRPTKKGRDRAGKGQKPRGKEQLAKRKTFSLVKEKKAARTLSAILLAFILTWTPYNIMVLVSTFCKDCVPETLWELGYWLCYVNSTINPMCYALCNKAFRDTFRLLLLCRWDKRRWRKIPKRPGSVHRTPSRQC
In short: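 CHRM1-CHO calcium-flux assay, antagonist mode. Cells were seeded 18 h, dye-loaded 1 h at 37 C and given compound for 5 min at RT, then acetylcholine was added at 50nM. FDSS fluorescence was read 3 min; 15 concentrations, three runs.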

[15] = molecular target: Muscarinic acetylcholine receptor M1 (Homo sapiens) (UniProt P11229); test: Cholinergic receptor muscarinic 1 (CHRM1) small molecule agonists, cell-based qHTS assay (AID 1963589); note: nearly all actives have a fitted effect of over 35% in size
In short: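 CHO cells stably expressing human CHRM1, seeded 18 h at 37 C/5% CO2, dye-loaded 1 h at 37 C, then given compound in agonist mode; intracellular calcium fluorescence read kinetically at 1 s intervals. Fifteen concentrations, three independent runs.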

[16] = cAMP Responsive Elements (CRE) small molecule agonists, cell-based qHTS assay (AID 1963590)
In short: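 CRE-bla HEK 293T cells in DMEM with 10% dialyzed FBS, NEAA, pyruvate and 25 mM HEPES were plated 18 h at 37 C/5% CO2, then exposed to compounds in DMSO for 3 h before LiveBLAzer B/G FRET substrate addition.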

[17] = cAMP Responsive Elements (CRE) small molecule antagonists, cell-based qHTS assay (AID 1963591; active = well fitted inhibition curve with a large enough effect in the signal ratio in the repeat runs, not every such curve was filed as active; the % refers to the signal ratio)
In short: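 CRE-bla HEK293T cells were plated 18 h at 37 °C/5% CO2, pinned with compound in DMSO, then stimulated with NKH477 at 0.25 uM final for 3 h. LiveBLAzer B/G FRET substrate was added and plates incubated 2 h at room temperature.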

[18] = molecular target: Beta-2 adrenergic receptor (Homo sapiens) (UniProt P07550); test: Adrenergic beta2 receptor (ADRB2) small molecule antagonists, cell-based qHTS assay (AID 1963592); note: series mostly up to about 92 µM; nearly all actives have a fitted effect of over 50% in size
Chain of Beta-2 adrenergic receptor (Homo sapiens) (P07550 whole entry, looked up): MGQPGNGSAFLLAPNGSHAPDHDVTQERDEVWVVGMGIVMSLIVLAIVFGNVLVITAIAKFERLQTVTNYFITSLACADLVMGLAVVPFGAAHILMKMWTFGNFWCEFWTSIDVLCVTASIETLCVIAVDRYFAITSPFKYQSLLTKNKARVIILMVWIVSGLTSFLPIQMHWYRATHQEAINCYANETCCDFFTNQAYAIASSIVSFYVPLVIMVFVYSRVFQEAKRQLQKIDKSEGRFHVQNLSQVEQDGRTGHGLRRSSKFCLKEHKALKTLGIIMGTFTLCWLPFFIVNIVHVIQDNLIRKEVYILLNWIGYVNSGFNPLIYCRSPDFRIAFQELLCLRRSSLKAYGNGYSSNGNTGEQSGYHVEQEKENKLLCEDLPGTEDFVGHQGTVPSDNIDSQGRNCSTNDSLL
In short: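 Cells (CHO, stable ADRB2 overexpression) incubated 18-20hr at 37C; compounds added from DMSO; agonist mix (1nM isoproterenol, 100uM IBMX, 25uM Ro-20-1724) added; 0.5hr RT; d2-cAMP and anti-cAMP-cryptate added; 1hr RT; 665/615 nm read.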

[19] = molecular target: D(2) dopamine receptor (Homo sapiens) (UniProt P14416); test: Dopamine D2 receptor (DRD2) small molecule antagonists, cell-based qHTS assay (AID 1963595; active = well fitted inhibition curve with a large enough effect in the signal ratio in the repeat runs, with a control signal flat; the % refers to the signal ratio)
Chain of D(2) dopamine receptor (Homo sapiens) (P14416 whole entry, looked up): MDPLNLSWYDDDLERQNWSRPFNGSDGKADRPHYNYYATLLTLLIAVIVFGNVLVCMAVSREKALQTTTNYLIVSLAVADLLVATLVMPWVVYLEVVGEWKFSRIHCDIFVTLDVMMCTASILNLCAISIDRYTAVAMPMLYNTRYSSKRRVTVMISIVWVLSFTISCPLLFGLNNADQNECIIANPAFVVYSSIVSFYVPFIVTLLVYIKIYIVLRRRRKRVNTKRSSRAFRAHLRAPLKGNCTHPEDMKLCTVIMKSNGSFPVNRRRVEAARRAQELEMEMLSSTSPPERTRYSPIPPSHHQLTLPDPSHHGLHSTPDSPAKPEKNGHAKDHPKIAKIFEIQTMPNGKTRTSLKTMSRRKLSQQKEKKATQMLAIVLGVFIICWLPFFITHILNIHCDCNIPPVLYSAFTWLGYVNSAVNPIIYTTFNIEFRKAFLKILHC
In short: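 Antagonism was scored as restored cAMP in HEK293-DRD2 cells. These cells were stimulated with 200 nM NKH477 and 12 nM quinpirole for 30 min at room temperature, in the presence of 0.1 mM Ro20-1724.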

[20] = molecular target: D(2) dopamine receptor (Homo sapiens) (UniProt P14416); test: Dopamine D2 receptor (DRD2) small molecule agonists, cell-based qHTS assay (AID 1963594); note: nearly all actives have a fitted effect of over 35% in size
In short: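 HEK293 cells stably expressing human DRD2, pre-treated with PDE inhibitor Ro20-1724 (0.1 mM final) and compound 10 min at room temperature, then stimulated with NKH477 (200nM […]) for 30 min. cAMP read by HTRF (665/620 nm).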

Measured: Potency

O=C1OC(OC(=O)c2cccnc2Nc2cccc(C(F)(F)F)c2)c2ccccc21 (stereo not given)
active: [2] 13.3 µM
not listed: [20]
inactive: all other assays above

CCCCCCOC(=O)CCC
inactive: all assays above

C=C(C)C(=O)OCC(O)CO (stereo not given)
not listed: [17]
inactive: all other assays above

O=C(O)C(=O)Cc1c[nH]c2ccccc12
active: [2] 54.5 µM
not listed: [17]
inactive: all other assays above

O=S(=O)(O)c1ccc(O)c2ncccc12
not listed: [17]
inactive: all other assays above

Cc1nc2ccc(Cl)cc2[nH]1
not listed: [17]
inactive: all other assays above

O=C(O)CCCc1ccccc1
not listed: [17]
inactive: all other assays above

C[C@@H](CN1CC(=O)NC(=O)C1)N1CC(=O)NC(=O)C1
not listed: [18]
inactive: all other assays above

CCN(CC)CCOc1ccccc1C(=O)CCc1ccccc1
active: [12] 1.3 µM | [14] 2.31 µM
not listed: [17]
inactive: all other assays above

CCOC(=O)C(Br)c1ccccc1 (stereo not given)
not listed: [17] | [20]
inactive: all other assays above

NS(=O)(=O)c1ccc(Cl)c(S(N)(=O)=O)c1
not listed: [17]
inactive: all other assays above

CC(C)(Oc1ccc(Cl)cc1)C(=O)OCCCOC(=O)C(C)(C)Oc1ccc(Cl)cc1
not listed: [17] | [19]
inactive: all other assays above

CCCCC
active: [3] 38.3 µM
not listed: [17]
inactive: all other assays above

C=CC(OCC)OCC
not listed: [17]
inactive: all other assays above
